Source: PubChem
G9a block = inhibitors of human histone lysine methyltransferase G9a. Q96KQ7. G9a H3K9 monomethylation, AlphaScreen, 2 h. Potency, µM (series often up to 102 µM), for inactives: at the highest dose activity, negative = inhibition, usual class: inhibitors. 350,000 tested, 8.8% active. AID 504332; further: potency means the concentration at half of the fitted maximal effect; on the % scale 0 is the no-effect control and ±100 the full control effect; nearly all actives have a fitted effect of over 75% in size
Target sequence (Q96KQ7 913-1193 limits assumed): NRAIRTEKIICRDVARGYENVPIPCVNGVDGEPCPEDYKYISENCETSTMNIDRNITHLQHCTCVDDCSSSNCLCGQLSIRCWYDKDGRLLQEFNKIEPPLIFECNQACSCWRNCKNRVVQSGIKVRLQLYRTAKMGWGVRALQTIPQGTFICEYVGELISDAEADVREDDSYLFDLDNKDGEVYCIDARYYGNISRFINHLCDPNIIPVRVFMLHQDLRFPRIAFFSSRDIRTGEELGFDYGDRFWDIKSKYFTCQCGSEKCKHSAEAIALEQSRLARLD
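G9a (20 nM) preincubated 15 min RT with compounds, then 500 nM biotinylated H3K9 peptide and 20 uM SAM added; 2 h RT reaction. Monomethyl-H3K9 product detected by AlphaScreen with anti-H3K9me1 antibody, streptavidin donor and anti-rabbit IgG acceptor beads.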
JMJD2A Tudor inh = blocks the human JMJD2A Tudor domain | AID 504339 | O75164 | 390,000 tested, 4.4% active | AlphaScreen JMJD2A-Tudor / H3K4me3 peptide binding | Potency, µM (highest dose often 114 µM), for the others: at the top dose activity change, negative = inhibition, actives largely listed as inhibitors; further: potency means the concentration at half of the fitted maximal effect; on the % scale 0 is the no-effect control and ±100 the full control effect; nearly all actives have a fitted effect of over 50% in size
PI5P4Ka inh = inhibitors of human PI5P4K alpha | P48426 | PI5P4Kalpha enzyme, ADP-Glo luminescence, 60 min; active compounds read low | max response, % | 330,000 tested, 1.2% active | AID 652105; active means max response of -50% or lower; inconclusive means between -30% and -50%; inactive means -30% or higher; further: value at the top dose of about 77 µM; on the % scale 0 is the no-effect control and ±100 the full control effect
Target sequence (P48426 whole entry, looked up): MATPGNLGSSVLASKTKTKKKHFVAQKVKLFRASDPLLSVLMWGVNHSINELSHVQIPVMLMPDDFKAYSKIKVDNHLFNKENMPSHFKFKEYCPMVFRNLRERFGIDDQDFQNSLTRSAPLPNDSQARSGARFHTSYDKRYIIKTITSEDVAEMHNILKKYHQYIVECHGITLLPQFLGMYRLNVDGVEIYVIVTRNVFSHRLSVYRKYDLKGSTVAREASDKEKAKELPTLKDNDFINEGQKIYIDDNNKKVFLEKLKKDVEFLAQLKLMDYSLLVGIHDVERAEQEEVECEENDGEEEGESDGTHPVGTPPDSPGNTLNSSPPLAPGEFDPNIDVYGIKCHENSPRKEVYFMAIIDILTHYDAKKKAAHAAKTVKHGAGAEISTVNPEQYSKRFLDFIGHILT
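Enzyme plus substrate dispensed, test compounds pinned in, then ATP (5 microM final) added. After 60 min at RT, ADP-Glo reagent 1 for 45 min and reagent 2 for 30 min preceded luminescence imaging.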
HP1b chromo inh = HP1-beta chromodomain-methylated histone interaction inhibition; AlphaScreen HP1-beta / biotin-H3K9me3 peptide binding; Potency, µM (top dose mostly 114 µM), inactives show at the highest dose activity change, negative = inhibition, hits mostly inhibitors; 390,000 tested, 0.56% active; further: potency means the concentration at half of the fitted maximal effect; nearly all actives have a fitted effect of over 70% in size
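AlphaScreen: HP1-beta (50 nM) preformed 30 min with biotin-H3(1-18)K9me3 peptide (50 nM) in PBS pH 7.4, 0.01% Tween-20. Compound added for 30 min at RT, then streptavidin donor/nickel chelate acceptor beads (10 ug/mL) for 30 min.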
BAZ2B block = BAZ2B (human) inhibition. Q9UIF8. AlphaScreen BAZ2B-H3K14Ac peptide displacement. Potency, µM (titrated, usually from 114 µM), without a hit: at the highest dose activity change, negative = inhibition, hits mostly inhibitors. 360,000 tested, 4.4% active. AID 504333; further: potency means the concentration at half of the fitted maximal effect; on the % scale 0 is the no-effect control and ±100 the full control effect; nearly all actives have a fitted effect of over 60% in size
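BAZ2B (50 nM) with biotin-H3(5-23)K14Ac peptide (50 nM) in PBS pH 7.4, 0.01% Tween-20, preformed 30 min, then compound 30 min at room temperature; top concentration 110uM. AlphaScreen streptavidin donor/nickel chelate acceptor beads (10 ug/mL final), 20 min dark, signal read.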
PLK1 PBD block = inhibitors of human PLK1 polo-box domain binding. P53350. Plk1 PBD binding of FITC phosphopeptide, fluorescence polarization. Potency, µM, without a hit: max response, negative = inhibition, most hits filed as inhibitors. 360,000 tested, 2.8% active. AID 720504; further: potency means the concentration at half of the fitted maximal effect; series mostly up to about 57 µM; on the % scale 0 is the no-effect control and ±100 the full control effect; nearly all actives have a fitted effect of over 65% in size
* = called active by the depositor; ? = inconclusive; · = not tested or not shown; [ ] = dose if it differs, or a comment. Sampled rows, rich in hits. Any-hit rate of the full collection: about 12%. Unless noted, the call rests on the fitted dose curve; in most records, active means well fitted curve in the direction sought with a large enough effect; inconclusive means small, poorly fitted or top-dose-only effect, or another doubt; inactive means no such curve, though single readings can be large; an effect the other way counts as inactive or inconclusive.

SMILES	G9a block	JMJD2A Tudor inh	PI5P4Ka inh	HP1b chromo inh	BAZ2B block	PLK1 PBD block
O=C(c1cnc(N2CCOCC2)c2ccccc12)N1CCN(c2ccc(F)cc2)CC1	7%[59 µM]	-4%	·	22%[57 µM]	-12%	·
CCc1cccc(C)c1NC(=O)C1CCN(c2nn3c(=O)cc(C)nc3s2)CC1	22%[59 µM]	-25%	2	-2%	-3%	?
COc1ccc(/C=N/NC(=O)c2cc(-c3cccn3C)n[nH]2)cc1OC	79µM*	-12%[57.1 µM]	-8	?	50µM*	-23%
Cc1cc2cc(CNC(=S)Nc3ccc(OC(F)(F)F)cc3)ccc2[nH]1	-2%	?	-13	27%	-6%	2%
Oc1cncc(-c2cccnc2)c1	-7%[0.501 µM]	-18%	-1	19%	5%	3%
CCOC(=O)C1(C)NC(c2ccccc2F)C2C(=O)N(c3cccc(C(C)=O)c3)C(=O)C21 (configuration not stated)	13%	35µM*	?	?	19%	3.8µM*
CC(C)(C)NC(=S)N/N=C/c1cc(Br)c(O)c(Br)c1	-27%[59 µM]	?	-91*	6%	-35%	?
COc1cccc(CN(C)C(=O)CNC(=O)c2ccc(-c3ccccc3)cc2)c1OC	45µM*	-21%	-3	0%	0%	-2%
Cc1cc(O)c(C(c2cccc(F)c2)N2CCN(c3ccccc3)CC2)c(=O)n1Cc1ccco1 (configuration not stated)	?	?	·	15%[57 µM]	-39%	·
Cc1ccc(S(=O)(=O)N2CCC(=O)N([C@H](COCc3ccc(Cl)cc3)C(C)C)CC2)cc1	·	·	-6	·	·	-4%
O=C(NCc1n[nH]c(=S)n1-c1cccc(C(F)(F)F)c1)c1ccc(S(=O)(=O)N2CCCC2)cc1	13µM*	-32%	-9	34%	15%	-20%
O=C(CSc1nnc2scc(-c3ccccc3)n12)c1ccc2c(c1)OCCO2	89µM*	-2%	-4	23%	9%	-5%
COc1cccc(-c2ccc3ncnc(NCc4cccc(F)c4)c3c2)c1	8%[12.7 µM]	·	·	·	-20%	·
Cc1ccc(Cl)cc1N1CCN(C(=O)c2cnn(-c3ccc(Cl)cc3)c2C2CCNCC2)CC1	8.9µM*	-28%	·	30%	?	·
O=C(Nc1ccccc1)C1CCN(c2nccs2)CC1	50µM*	3%	-3	-16%	-28%	?
CCc1ccccc1Nc1nc(N)nc(COC(=O)C2CCN(C(=O)c3ccc(F)cc3)CC2)n1	-11%	-15%	-2	7%	10%	-5%
O=C(CSc1ccc(Cl)cc1)NC1CCCC1	19%[59 µM]	4%	-2	28%	7%	-3%
CCc1ccc(C(=O)NNC(=O)C2CSC3(C)CCC(=O)N23)cc1 (configuration not stated)	10%	-5%	-5	33%	-3%	-3%
O=C(Cn1cnc([N+](=O)[O-])n1)N/N=C/c1cccc2ccccc12	45µM*	-20%	-10	0%	-2%	-11%
CCn1c(-c2cccn(Cc3ccc(Cl)cc3Cl)c2=O)n[nH]c1=S	8.9µM*	-32%[11.4 µM]	8	-9%	5%	-19%
CC1=NN(c2cccc(C(=O)O)c2)C(=O)/C1=C\C=C\c1ccco1	7.9µM*	8.9µM*	-80*	13µM*	10µM*	8.4µM*
Cc1noc(C)c1COc1ccc(C(=O)NCc2cccs2)cc1	·	6%	5	32%	·	2%
CCCCOc1ccc(C(=O)NCCc2sc3nc(-c4ccc(OC)cc4)nn3c2C)cc1	-1%[59 µM]	-6%	·	34%	0%	·
COC(=O)[C@H]1C2CC3c4[nH]c5ccccc5c4CCN3CC2CC[C@@H]1O (some centres not stated)	13%[59 µM]	·	·	·	·	·
COc1ccc(CNCc2cn(-c3cccc(F)c3)nc2-c2ccc(C)o2)cc1	45µM*	?	1	-8%	?	-10%
SMILES	G9a block	JMJD2A Tudor inh	PI5P4Ka inh	HP1b chromo inh	BAZ2B block	PLK1 PBD block
CCOc1cc(/C=N/N=C/c2ccc(O)c(OCC)c2)ccc1O	15%	-23%	2	23%	3%	-7%
NS(=O)(=O)c1ccc(NC(=O)Cc2cccs2)cc1	-5%[59 µM]	-7%	-29	4%	2%	1%
COc1ccccc1N(C)S(=O)(=O)c1ccc(C(=O)NCC(C)C)cc1	3%[12.7 µM]	-13%	·	37%	-22%	3%
OCCNCCCOc1ccc(Cl)cc1Br	-1%[59 µM]	-14%	15	22%	-1%	-4%
COc1ccc(OC)c(NC(=O)c2cnn(-c3ccc(C)cc3)c2C2CCNCC2)c1	?	79µM*	·	-3%	?	·
COC(=O)c1ccc(Cn2nnc3c(=O)[nH]c(C4CCCN(S(=O)(=O)c5cccc(Cl)c5)C4)nc32)cc1 (configuration not stated)	0%[59 µM]	3%	3	29%	-27%	-6%
Fc1ccc(NCc2cn3ccccc3n2)cc1	-37%[59 µM]	-34%	-2	16%	50µM*	3%
COc1cc(OC)c(Nc2nc3ccc(C)cc3n3nnnc23)cc1Cl	-6%[59 µM]	7%	·	50%	-2%	·
O=C(c1ccc(S(=O)(=O)N2CCC(c3nc4ccccc4s3)CC2)cc1)N1CCOCC1	40µM*	-15%	·	6%	5%	-1%
O=C(NC1CCCCC1)c1ccc(CSc2nc3cccnc3n2Cc2cccc(F)c2)cc1	-32%[59 µM]	-15%	·	34%	1%	·
COc1cccc(OC)c1C1=Nn2c(nnc2-c2ccccc2O)SC1	·	-12%	·	·	·	·
CCn1c(-c2ccc(Cl)cc2)n[nH]c1=S	1.3µM*	5µM*	·	-3%	3%	-19%
Cc1ccn2c(=O)c(C(=O)NCCc3ccccc3)c(O)nc2c1	26%[59 µM]	3%	·	31%	-11%	·
CCc1cccc(OCC(=O)Nc2ccccc2N2CCCC2)c1	5%[0.501 µM]	?	-3	-15%	-36%	-6%
COc1ccc(NC(=O)c2c(C)oc3ccc(O)c(CN4CCCC(C)C4)c23)cc1 (configuration not stated)	-26%[59 µM]	-19%	·	13%	-24%	·
COc1cc(C(=O)NC(=S)Nc2ccccc2N2CCOCC2)cc(OC)c1OC	14µM*	?	0	-10%	40µM*	-4%
O=c1c2sc3ccccc3c2n(Cc2cccc(C(F)(F)F)c2)c(=O)n1-c1ccccc1	-4%[59 µM]	-10%	·	15%	0%	·
Cc1cccc(CC(=O)NC2CC(=O)N(c3cccc(F)c3)C2)c1 (configuration not stated)	6%[59 µM]	-12%	·	13%	2%	·
CCN(c1ccccc1)S(=O)(=O)c1cc2c(cc1C)N(C)CCO2	79µM*	?	1	2%	?	-1%
Cc1ccc(CN2C3=NCCCN3c3ccccc32)cc1	-40%	-27%[11.4 µM]	5	-8%	5%	24µM*
